Screening data (PubChem BioAssay)
Only some compounds are listed: those with a hit (about 21% of all), similar ones and a draw of the others.
D3 antag: blocks the human D3 dopamine receptor | P35462 | D3R cells, DiscoveRx beta-arrestin luminescence, antagonist mode; active compounds read low | max response, negative = inhibition, % | hit rate 2.5% among 360,000 | AID 652054; in the data active = max response below about -50%; inconclusive = no clear call, values can overlap the other calls; note: % is set by controls: 0 for no effect and ±100 for the full control effect
Target sequence (P35462 whole entry, looked up): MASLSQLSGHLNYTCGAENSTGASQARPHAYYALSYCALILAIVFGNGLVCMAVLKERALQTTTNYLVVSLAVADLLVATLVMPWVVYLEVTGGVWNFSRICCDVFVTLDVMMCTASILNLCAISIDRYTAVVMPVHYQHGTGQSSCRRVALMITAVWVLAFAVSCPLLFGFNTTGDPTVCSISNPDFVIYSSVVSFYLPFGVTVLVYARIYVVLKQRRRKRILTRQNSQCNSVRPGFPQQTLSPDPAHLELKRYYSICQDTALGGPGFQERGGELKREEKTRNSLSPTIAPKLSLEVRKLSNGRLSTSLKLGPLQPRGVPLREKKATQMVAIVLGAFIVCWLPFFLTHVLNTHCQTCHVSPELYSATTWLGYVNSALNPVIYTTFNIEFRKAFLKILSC
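Cells expressing the human receptor were seeded at 1500 cells/well, incubated overnight at 37 degrees C in 5% CO2, then exposed to library compounds with dopamine controls for 90 minutes at 37 degrees C before luminescent detection.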
ClpP mod: qHTS Assay for Activators of ClpP; ATP-dependent Clp protease proteolytic subunit (Bacillus subtilis (strain 168)), P80244; purified B. subtilis ClpP, FRET peptide cleavage, 20 min; Potency, µM (highest dose often 57.5 µM), for the others: at the highest dose activity change, negative = active; hit rate 1.9% among 340,000; active = well fitted falling curve with a large enough effect; inconclusive = small, poorly fitted or top-dose-only effect; inactive = no such curve, though single readings can be large or run the other way; note: potency is the fitted concentration of half-maximal effect; the source files actives as falling curves though it sought activators and does not explain the sign; nearly all actives have a fitted effect of over 65% in size
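FRET quenching reversal measured ClpP activation: 10 microg/mL B. subtilis ClpP at pH 8 with the FRET-FV decapeptide, read at 430 nm after 320 nm excitation. The 20-min minus 0-min signal was scaled between DMSO/no-enzyme wells and ADEP (5.8 microM final).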
IL-1B inflam inh: blocks inflammasome-driven IL-1 beta release; hit rate 4.7% among 360,000; AID 743279; THP-1 LPS/ATP IL-1B secretion, AlphaLISA, 16 h; active compounds read low; activity change, % at 57.5 µM; in the data active = activity change below about -50%; inconclusive = mostly about -30% to -49%; note: % is set by controls: 0 for no effect and ±100 for the full control effect
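Secreted IL-1B measured by AlphaLISA bead assay after 16 h compound exposure of THP-1 cells; compounds (final up to 57.5 uM) added 1 h before LPS (250 ng/mL) and ATP (1.25 mM) stimulation; lower signal means less secretion.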
TDP1 cell CPT: DT40-hTDP1 cell growth loss with CPT | chicken DT40 Tdp1-/-;hTDP1 cells + 20 nM CPT, ATP luminescence, 48 h | Potency, µM (series often up to 46.2 µM), for inactives: at the top dose activity change, negative = growth inhibition, actives largely listed as inhibitors | hit rate 12% among 420,000 | AID 686979; note: potency is the fitted concentration of half-maximal effect; % is set by controls: 0 for no effect and ±100 for the full control effect; nearly all actives have a fitted effect of over 55% in size
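Chicken DT40 Tdp1-/- cells stably complemented with human TDP1 were seeded at 400 cells/well in medium containing 20 nM camptothecin, exposed to pin-transferred compounds, and grown at 37 °C for at least 48 hr. Viability was read as ATP luminescence.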
D3 ag: activates the human D3 dopamine receptor; max activation, %; D3R DiscoveRx beta-arrestin cells, luminescence, 90 min; AID 652048; hit rate 0.58% among 410,000; in the data active = max activation above about 30%; note: 0% is about no effect
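Agonist mode: compounds and dopamine controls were applied to plated cells for 90 min at 37 degrees C after an overnight attachment at 1500 cells/well. Luminescent read-out followed 30 - 60 minutes at room temperature with DiscoveRx detection reagent.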
DT40 TDP1 no CPT: qHTS for Inhibitors of human tyrosyl-DNA phosphodiesterase 1 (TDP1): qHTS in cells in absence of CPT; DT40 Tdp1-/- hTDP1 cells, no CPT, ATP luminescence, 48 h; Potency, µM (highest dose often 46.2 µM), for inactives: top-dose activity change, negative = growth inhibition, actives largely listed as inhibitors; hit rate 15% among 420,000; note: potency is the fitted concentration of half-maximal effect; % is set by controls: 0 for no effect and ±100 for the full control effect; nearly all actives have a fitted effect of over 55% in size
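A cellular qHTS used chicken DT40 cells lacking endogenous Tdp1 but carrying stably transfected human TDP1. Compounds were applied without camptothecin, and cell growth kinetics were judged by ATP-dependent luminescence after ≥48 hr.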
* = called active by the depositor; ? = inconclusive; · = no result shown; [ ] = dose if it differs, or a comment. Unless noted, calls come from the whole dose curve; as a rule, active = well fitted inhibition curve with a large enough effect; inconclusive = small, poorly fitted or top-dose-only effect; inactive = flat fitted curve, though single readings scatter.

SMILES	D3 antag	ClpP mod	IL-1B inflam inh	TDP1 cell CPT	D3 ag	DT40 TDP1 no CPT
N#Cc1c(C(F)(F)F)cc(-c2ccco2)nc1SCc1ccccn1	-9	32µM*	-18	?	-3	-24%
CNC(=S)N1CCC(C(=O)c2ccc(Cl)cc2)CC1	67	2%	-10	-11%	5	-21%
COc1ccc(CCNC(=O)CSCC(=O)Nc2cc(S(C)(=O)=O)ccc2Cl)cc1	-5	-2%	2	-4%	-8	9.2µM*
Cc1ccn2c(NC(=O)c3cccs3)c(-c3ccccc3)nc2c1	10	-5%	-2	-25%	8	?
CCCCN(Cc1ccccc1)S(=O)(=O)c1cc(Br)cc2c1N(C(C)=O)CC2	·	-3%	·	?	-9	?
OCC(O)C1OC(Nc2ccc(Cl)cc2)C(O)C1O (stereo not drawn)	21	0%	3	8%	7	-3%
CCN(C(=O)Cn1nnc2sc(-c3ccccc3)cc2c1=O)c1cccc(C)c1	·	-18%	·	16µM*	8	?
CCn1c(SCC(=O)N2c3ccccc3Sc3ccccc32)nnc1-c1ccco1	-19	82%	?	-3%	-9	-7%
COCCn1c(N)c(C(=S)NC(=O)c2cccs2)c(=O)[nH]c1=O	-13	-1%	-9	10µM*	-2	?
COc1ccc(NC(=O)c2cnc(N3CCOCC3)c3ccccc23)cc1OC	·	0%	·	?	-3	?
COc1ccc(Nc2ncnc3c2oc2ccccc23)cc1	16	-1%	-11	-14%	6	-24%
Cc1c(Cl)cccc1NC(=O)COC(=O)c1c2c(nc3ccccc13)CCN(Cc1ccccc1)C2	16	-10%	0	?	5	16µM*
CN(C)c1ccc(-c2nc3cnccn3c2Nc2cccc(C(F)(F)F)c2)cc1	·	-24%	·	26µM*	9	?
CCOc1ccccc1NC(=O)Cn1c(=O)n(Cc2ccco2)c(=O)c2ccc(C(=O)NC3CCCC3)cc21	·	-4%	·	?	1	23µM*
O=C(CCNc1ccc(Cl)c(C(F)(F)F)c1)c1ccco1	4	0%	-5	7.3µM*	-13	9.2µM*
CC(NC(=O)c1cccc(S(=O)(=O)N(C)c2ccccc2)c1)c1cccnc1 (stereo not drawn)	2	-3%	-6	18µM*	0	18µM*
Cc1ccc(-c2cccc(NC(=O)C3C(C(=O)O)[C@@H]4C=C[C@H]3C4)c2)o1 (stereo partly drawn)	-21	-5%	-11	2%	4	-15%
O=C(CN1C(=O)C2(OCCO2)c2cc(Br)ccc21)NO	24	1%	-55*	19%	10	-12%
CCOc1ccc(N=Cc2c(C)[nH]n(-c3nc4ccccc4[nH]3)c2=O)cc1	0	-2%	18	10µM*	-4	9.2µM*
c1ccc(-c2ccc(CN3CCSCC3)cc2)cc1	-11	·	-26	?	-13	-24%
CCOC(=O)C(=CNc1ccc(NC2=NCC(C)(C)S2)cc1)C(=O)OCC	104	·	?	18µM*	52*	9.2µM*
Cc1ccc(C2CC(c3ccco3)n3ncnc3N2)cc1 (stereo not drawn)	-5	-4%	-9	-94%	-7	-22%
Cc1cc(C(=O)Nc2cccc(-c3nc(CNC(=O)c4ccccc4C(F)(F)F)c(C)o3)c2)c(C)o1	·	·	·	?	·	21µM*
CC1CCN(c2ccc(-c3cccc(NS(=O)(=O)c4cccs4)c3)nn2)CC1	·	-2%	·	-8%	0	-6%
COc1ccc(-c2ccc3[nH]c4c(c3c2)CCN2C(=O)[C@@H]([C@H](C)O)[C@@H](N(C)C(=O)Nc3ccc(F)cc3)C[C@@H]42)cc1	-15	4%	?	?	-4	12µM*
CN1CCN(c2ncncc2-c2ccccc2Cl)CC1	·	·	·	8%	·	0%
